# Screening data as filed in PubChem.
# TRPML1 agonist = qHTS for Agonists of the Human Mucolipin Transient Receptor Potential 1 (TRPML1); TRPML1-expressing cells, Ca2+ dye fluorescence, FDSS; activation, % (no concentration beside the values); 0.12% of 410,000 active; in the data active = activation above about 50%; inconclusive = mostly about 30% to 49%
#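 Cells: TRPML1-DL, 1X Tet inducer, ~16 h at 37 degrees C/5% CO2. Dye: ABD Ca8 no-wash + quencher, 45-90 min RT. Read: 10 s baseline, compound add, 110 s agonist phase; 54-4 EC80 (4uM final), 110 s antagonist phase.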
# TRPML1 blocker = qHTS for Inhibitors of the Human Mucolipin Transient Receptor Potential 1 (TRPML1); activity change, negative = inhibition, % (no concentration beside the values); Mucolipin-1 (Homo sapiens), Q9GZU1; 0.02% of 390,000 active; TRPML1-inducible cells, Ca2+ dye fluorescence, FDSS; hits give low values; inhibition of EC80 agonist-evoked calcium signal; in the data active = activity change below about -50%; inconclusive = between about -30% and that limit;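 note: stimulus is agonist 54-4 at its EC80 concentration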
#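 Tet-induced TRPML1-DL cells loaded with Ca8 no-wash calcium dye were read kinetically on FDSS. Compound addition was followed by EC80 agonist 54-4 (4 uM final); inhibition was read over 110 s.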
# TRHR enhancer-1 = qHTS for Small Molecule Agonists and Allosteric Enhancers of Human TRH Receptor: Primary Screen for Enhancers; enhancement, % at 2 µM; AID 493056, 2011; TRHR cells, fluo-8 calcium fluorescence, EC20 TRH enhancement; 0.66% of 360,000 active; Thyrotropin-releasing hormone receptor (Homo sapiens), P34981; in the data active = enhancement above about 30%
# Target sequence (P34981 whole entry, looked up): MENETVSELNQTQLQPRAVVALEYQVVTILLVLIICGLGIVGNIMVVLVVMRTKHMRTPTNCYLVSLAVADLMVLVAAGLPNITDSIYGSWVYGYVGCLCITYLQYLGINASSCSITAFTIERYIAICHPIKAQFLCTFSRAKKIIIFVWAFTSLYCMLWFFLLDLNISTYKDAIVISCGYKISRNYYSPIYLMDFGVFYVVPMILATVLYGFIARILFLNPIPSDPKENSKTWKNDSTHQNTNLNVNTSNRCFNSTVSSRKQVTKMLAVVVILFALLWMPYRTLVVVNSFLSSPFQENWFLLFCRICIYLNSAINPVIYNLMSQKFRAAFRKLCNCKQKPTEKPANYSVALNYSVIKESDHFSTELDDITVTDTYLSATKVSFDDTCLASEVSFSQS
#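 Enhancer read-out: after compound pinning and an initial kinetic agonist-mode read, an EC20 of TRH (10 nM final) was injected and fluo-8 calcium signal (Ex 480/Em 530) followed at 1 s/cycle for 100 cycles in TRHR-expressing cells.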
# TRPV1 potentiator = HTS Assay for Compounds that Act as Potentiators of the Vanilloid Receptor 1; potentiation, % at 8.33 µM; 0.02% of 320,000 active; AID 540277, 2011; Transient receptor potential cation channel subfamily V member 1 (Homo sapiens), Q8NER1; TRPV1-expressing cells, Fluo-8 calcium influx, capsaicin EC20 potentiation; in the data active = potentiation above about 80%; inconclusive = between about 30% and that limit
#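 TRPV1-expressing cells were cultured overnight at 35.5C and loaded with Fluo-8 calcium dye for 40 to 90 min at room temperature. After a 10 s baseline, compound was added and calcium influx was read kinetically for 3 min (ex 480/em 520 nm).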
# TRHR agonist-1 = qHTS for Small Molecule Agonists and Allosteric Enhancers of Human TRH Receptor: Primary Screen for Agonists; Thyrotropin-releasing hormone receptor (Homo sapiens), P34981; activation, % at 2 µM; AID 493084, 2011; TRHR cells, calcium flux fluo-8, FDSS agonist mode; 0.18% of 360,000 active; in the data active = activation above about 30%
#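 Fluo-8-loaded TRHR cells; 10 s baseline, compound added, kinetic Ca2+ fluorescence read 1/s, agonist mode.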
# TRPV1 agonist = HTS Assay for Compounds that Act as Agonists of the Vanilloid Receptor 1. Transient receptor potential cation channel subfamily V member 1 (Homo sapiens), Q8NER1. TRPV1-expressing cells, Fluo-8 calcium influx, agonist mode. activation, % at 8.33 µM. 0.19% of 320,000 active. AID 540275, 2011; in the data active = activation above about 80%; inconclusive = between about 30% and that limit
#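 TRPV1-expressing cells were cultured overnight at 35.5C and loaded with Fluo-8 calcium dye for 40 to 90 min at room temperature. After a 10 s baseline, compound was added and calcium influx was read kinetically for 3 min (ex 480/em 520 nm).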
# TRHR enhancer-2 = qHTS for Small Molecule Agonists and Allosteric Enhancers of Human TRH Receptor: Confirmation Screen for Enhancers | shares compounds with TRHR enhancer-1 | TRH receptor cell assay, enhancer confirmation qHTS | activity change, negative = inhibition, % at 46.1 µM | 970 tested, under 10 active | AID 493076, 2011;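 note: compound effect scored on response to added TRH at EC20 of 10 nM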
# TRHR agonist-2 = qHTS for Small Molecule Agonists and Allosteric Enhancers of Human TRH Receptor: Confirmation Screen for Agonists; shares compounds with TRHR enhancer-1; TRHR-expressing cells, agonist activation read-out; Potency, µM (titrated, usually from 46.1 µM), hits mostly activators; 8% of 970 active; note: nearly all actives have a fitted effect of over 75% in size
# Hits are given with their value; i = inactive; ? = inconclusive; nt = no result given. Shown are actives, neighbours in structure and some others; about 0.99% of the full set was active somewhere. Unless noted, calls come from the whole dose curve; as a rule, active = well fitted curve in the direction sought with a large enough effect; inconclusive = small, poorly fitted or top-dose-only effect, or another doubt; inactive = no such curve, though single readings can be large; an effect the other way counts as inactive or inconclusive.
SMILES,TRPML1 agonist,TRPML1 blocker,TRHR enhancer-1,TRPV1 potentiator,TRHR agonist-1,TRPV1 agonist,TRHR enhancer-2,TRHR agonist-2
CCOc1ccc(C(=O)NCC(=O)NCCOc2ccc(C)cc2)cc1,i,i,i,i,i,i,nt,nt
COc1ccc(NC(=O)c2ccco2)cc1NC(=O)c1ccc(C)cc1,i,i,i,i,i,i,nt,nt
Cc1cc([N+](=O)[O-])ccc1NC(=O)c1ccco1,i,i,46,i,i,i,i,i
COC(=O)CCCNC(=O)OCc1ccc([N+](=O)[O-])cc1,i,i,67,i,i,i,i,i
CCCCn1c(N)c(Br)c(=O)[nH]c1=O,i,i,i,i,i,i,nt,nt
Cc1[nH]c2ccccc2c1/C=N/Nc1nc(Nc2ccccc2)nc(N2CCOCC2)n1,i,i,55,i,i,i,i,i
O=C(NNC(=O)C1CC1c1ccccc1)c1ccccc1F (stereo not given),i,i,i,i,i,i,nt,nt
CC(=O)Nc1ccc(/C=C/c2sc3ccccc3[n+]2CCCCI)cc1,i,nt,nt,nt,nt,nt,nt,nt
Cc1nc2cc(O)ccc2n1C,i,i,61,i,i,i,i,i
CCn1c(=O)c2c(nc3n2CCS3)n(C)c1=O,i,i,i,i,i,i,nt,nt
CN(C)c1ccc(/C=C2\C=Nc3ccccc32)cc1,i,nt,nt,nt,nt,nt,nt,nt
Cc1ccccc1OCC(O)CN1CCCCC1 (stereo not given),i,i,43,i,i,i,i,i
O=C(c1ccco1)N1CCCC(Nc2ccc3c(c2)OCCO3)C1 (stereo not given),i,i,i,i,i,?,nt,nt
Cc1cc(I)ccc1Nc1nc(NCCN2CCOCC2)nc(N2CCOCC2)n1,i,nt,nt,nt,nt,nt,nt,nt
O=C(NCCCN=C1NS(=O)(=O)c2ccccc21)c1ccc(F)cc1,i,i,58,i,i,i,i,i
C[n+]1cn(CC(O)COCc2ccccc2)c2ccccc21 (stereo not given),i,i,53,i,i,i,i,i
O=C(CNCc1ccccc1Cl)Nc1ccc(C(=O)N2CCCCC2)cc1,i,i,41,i,i,i,i,i
O=C(Nc1cccc(S(=O)(=O)N2CCCC2)c1)c1cccc(S(=O)(=O)N2CCOCC2)c1,i,i,i,i,i,i,i,i
Cc1nn(Cc2ccccc2)c(C)c1NC(=O)CCCn1nc(C)c([N+](=O)[O-])c1C,i,i,i,i,i,i,nt,nt
CCN1C(=O)N/C(=C/c2ccc(Sc3ccc(C)cc3)o2)C1=O,i,i,54,i,i,i,i,i
CN(C)c1ccc(C2CCc3ccccc3N2C(=O)c2ccccc2)cc1 (stereo not given),i,nt,nt,nt,nt,nt,nt,nt
CCO[C@H]1OC(C(=O)N2CCN(Cc3ccc4c(c3)OCO4)CC2)=C[C@@H](c2ccc(Br)cc2)[C@@H]1CCCO,i,i,49.3,i,i,?,i,i
CCOC(=O)CC(NC(=O)Cn1nnc(-c2ccc(C(F)(F)F)cc2)n1)c1ccc(C)cc1 (stereo not given),i,i,i,nt,i,nt,nt,nt
C=CCN(CC=C)C(=O)C1c2ccccc2Oc2ccccc21,i,i,nt,nt,nt,nt,nt,nt
Cc1ccc(S(=O)(=O)N(C)CCCN(C)c2nc(-c3cccs3)nc3ccccc23)cc1,i,nt,nt,nt,nt,nt,nt,nt
SMILES,TRPML1 agonist,TRPML1 blocker,TRHR enhancer-1,TRPV1 potentiator,TRHR agonist-1,TRPV1 agonist,TRHR enhancer-2,TRHR agonist-2
COc1cc(/C=C2\S/C(=N/S(=O)(=O)Cc3ccccc3)NC2=O)c([N+](=O)[O-])cc1OC,i,i,i,i,i,i,nt,nt
CC(C)(C)C(=O)CN1C(=O)NC(c2ccccc2)(c2ccccc2)C1=O,i,i,42,i,i,i,i,i
N#CCSc1nnc2sc3ccccc3n12,i,i,i,nt,i,nt,nt,nt
Cc1nc(C)n(CC(O)COc2ccc3cc(Br)ccc3c2)n1 (stereo not given),i,i,44,i,i,i,?,i
O=C(CSC(=S)N1CCCCC1)N1N=CCC1c1ccccc1 (stereo not given),i,i,53,i,i,i,i,i
O=C(NC1=NCCS1)c1ccccc1Cl,i,i,i,i,i,i,nt,nt
O=C(NCc1ccc2c(c1)OCO2)c1cccc(S(=O)(=O)N2CCCCC2)c1,i,i,i,i,44,?,i,i
O=C(NC1CCCCC1)N1CCN(S(=O)(=O)c2ccc(F)cc2)CC1,i,i,46,i,i,?,i,i
COc1ccc(/C(C)=N/NC(=O)CNC(=O)c2ccco2)cc1,i,i,46,i,i,i,i,i
COc1ccc2nc(-c3ccccn3)[nH]c2c1,i,i,45.7,i,i,i,i,i
COC(=O)C1=C(C)N(c2ccc(OC)cc2)C(C)=C(C(=O)OC)C1c1ccc(OC)cc1,i,i,41,i,i,i,i,i
CCCc1cc(F)c(S(=O)(=O)N2CCN(S(=O)(=O)c3ccc4c(c3)OCCO4)CC2)cc1F,nt,nt,i,nt,i,nt,nt,nt
Cc1ncoc1C(=O)N1CCCC(CCC(=O)NCc2ccccc2F)C1 (stereo not given),i,i,45,i,i,i,i,i
Cc1ccc(OCC(=O)c2cc(C)n(C)c2C)c([N+](=O)[O-])n1,i,i,44,i,i,i,i,i
COc1cc(/C=C(\C#N)C(=O)NCCc2ccccc2)cc(OC)c1O,?,i,i,i,56,i,i,21µM
O=C(CC(Cl)(Cl)Cl)N1CCN(/[N+]([O-])=N/Oc2ccc([N+](=O)[O-])cc2[N+](=O)[O-])CC1,i,i,nt,nt,nt,nt,nt,nt
CCN(C(=O)COC(=O)/C=C/c1ccccc1Cl)c1c(N)n(Cc2ccccc2)c(=O)[nH]c1=O,i,i,51.6,i,i,i,i,i
CN(C)c1ccc(CCC2C=Cc3ccccc32)cc1 (stereo not given),i,nt,nt,nt,nt,nt,nt,nt
CN(C)c1ccc(C(=O)/C=C/c2cccnc2)cc1,nt,nt,i,i,i,i,nt,nt
CN(C)CCSc1nc(-c2ccccc2)nc2c1COC(C)(C)C2,i,i,46,i,i,i,i,i
